# Out of some 5,500 compounds screened, about 2,000 (36%) were called active. Roughly 18% stayed inconclusive and do not appear here. This is one part of the list. Values without a mark were called inactive. Cut-off read from the data, not from the text of the source: active = normalized growth mostly below about 0.91 (no sharp cut-off); inconclusive = no clear call, values can overlap the other calls; inactive = mostly above about 0.92.
# Assay: chemical genetic growth profiling, strain panel (AID 1159580);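 note: tested at 20 µM; growth read once vehicle control cultures reached saturation at 30 °C; 1 = growth at the plate median or of vehicle wells; lower values mean less growth of the strain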
# Settings: S. cerevisiae deletion strains, growth OD
smiles,measurement,setting,value
Nc1ccccc1C(=O)N/N=C\c1cc(Br)ccc1O,normalized growth,"locus YAR019C, strain CDC15, active compounds read low",0.985
same,normalized growth,"locus YBL105C, strain PKC1, active compounds read low",0.984
same,normalized growth,"locus YBR135W, strain CKS1, active compounds read low",0.981
same,normalized growth,"locus YBR136W, strain MEC1, active compounds read low",0.982
same,normalized growth,"locus YBR160W, strain CDC28, active compounds read low",0.989
same,normalized growth,"locus YDL017W, strain CDC7, active compounds read low",0.98
same,normalized growth,"locus YDL028C, strain MPS1, active compounds read low",0.976
same,normalized growth,"locus YDL101C, strain DUN1, active compounds read low",0.984
same,normalized growth,"locus YDL108W, strain KIN28, active compounds read low",0.982
same,normalized growth,"locus YDL132W, strain cdc53, active compounds read low",0.97
same,normalized growth,"locus YDL214C, strain PRR2, active compounds read low",0.972
same,normalized growth,"locus YDR052C, strain DBF4, active compounds read low",0.99
same,normalized growth,"locus YDR054C, strain cdc34, active compounds read low",0.97
same,normalized growth,"locus YDR226W, strain ADK1, active compounds read low",0.96
same,normalized growth,"locus YDR477W, strain SNF1, active compounds read low",0.961
same,normalized growth,"locus YER123W, strain YCK3, active compounds read low",0.877
same,normalized growth,"locus YER133W, strain GLC7, active compounds read low",0.979
same,normalized growth,"locus YFL009W, strain cdc4, active compounds read low",0.965
same,normalized growth,"locus YFL029C, strain CAK1, active compounds read low",0.971
same,normalized growth,"locus YFR003C, strain YPI1, active compounds read low",0.974
same,normalized growth,"locus YFR019W, strain FAB1, active compounds read low",0.985
same,normalized growth,"locus YFR028C, strain CDC14, active compounds read low",0.985
same,normalized growth,"locus YGR040W, strain KSS1, active compounds read low",0.982
same,normalized growth,"locus YGR052W, strain FMP48, active compounds read low",0.925
same,normalized growth,"locus YGR092W, strain DBF2, active compounds read low",0.452 (active)
same,normalized growth,"locus YHR030C, strain SLT2, active compounds read low",0.855
same,normalized growth,"locus YHR079C, strain IRE1, active compounds read low",0.828
same,normalized growth,"locus YHR082C, strain KSP1, active compounds read low",1.02
same,normalized growth,"locus YHR205W, strain SCH9, active compounds read low",0.866
same,normalized growth,"locus YIL147C, strain SLN1, active compounds read low",0.981
same,normalized growth,"locus YJL095W, strain BCK1, active compounds read low",0.798
same,normalized growth,"locus YJL128C, strain PBS2, active compounds read low",0.933
same,normalized growth,"locus YJL157C, strain FAR1, active compounds read low",0.947
same,normalized growth,"locus YJR016C, strain ILV3, active compounds read low",0.976
same,normalized growth,"locus YJR066W, strain TOR1 (second series), active compounds read low",0.903
same,normalized growth,"locus YJR066W, strain TOR1, active compounds read low",0.976
same,normalized growth,"locus YKL048C, strain ELM1, active compounds read low",0.928
same,normalized growth,"locus YKL067W, strain YNK1, active compounds read low",0.948
same,normalized growth,"locus YKL101W, strain HSL1, active compounds read low",0.901
same,normalized growth,"locus YKL193C, strain SDS22, active compounds read low",0.976
same,normalized growth,"locus YKL203C, strain TOR2, active compounds read low",1.02
same,normalized growth,"locus YLR113W, strain HOG1, active compounds read low",0.784 (active)
same,normalized growth,"locus YLR133W, strain CKI1, active compounds read low",0.927
same,normalized growth,"locus YLR403W, strain SFP1, active compounds read low",0.88
same,normalized growth,"locus YML070W, strain DAK1, active compounds read low",0.901
same,normalized growth,"locus YMR001C, strain CDC5, active compounds read low",0.986
same,normalized growth,"locus YMR205C, strain PFK2 (second series), active compounds read low",0.939
same,normalized growth,"locus YMR277W, strain FCP1, active compounds read low",0.976
same,normalized growth,"locus YNL006W, strain LST8, active compounds read low",0.995
same,normalized growth,"locus YNL020C, strain ARK1, active compounds read low",0.929
same,normalized growth,"locus YNL161W, strain CBK1, active compounds read low",0.979
same,normalized growth,"locus YNL183C, strain NPR1, active compounds read low",0.958
same,normalized growth,"locus YNL207W, strain RIO2, active compounds read low",0.979
same,normalized growth,"locus YNL222W, strain SSU72, active compounds read low",0.981
same,normalized growth,"locus YNL307C, strain MCK1 (second series), active compounds read low",0.871
same,normalized growth,"locus YOL078W, strain AVO1, active compounds read low",0.984
same,normalized growth,"locus YOL136C, strain PFK27, active compounds read low",0.898
same,normalized growth,"locus YOR061W, strain CKA2, active compounds read low",0.922
same,normalized growth,"locus YOR119C, strain RIO1, active compounds read low",1.08
same,normalized growth,"locus YOR231W, strain MKK1, active compounds read low",0.871
same,normalized growth,"locus YOR329C, strain SCD5, active compounds read low",0.98
same,normalized growth,"locus YPL031C, strain PHO85, active compounds read low",0.95
same,normalized growth,"locus YPL153C, strain RAD53, active compounds read low",0.927
same,normalized growth,"locus YPL204W, strain HRR25, active compounds read low",0.947
same,normalized growth,"locus YPL209C, strain IPL1, active compounds read low",0.985
same,normalized growth,"locus YPL256C, strain CLN2, active compounds read low",0.779 (active)
same,normalized growth,"locus YPR025C, strain CCL1, active compounds read low",0.979
same,normalized growth,"locus YPR106W, strain ISR1, active compounds read low",0.968
same,normalized growth,"locus YPR111W, strain DBF20, active compounds read low",0.969
same,normalized growth,"strain NNK1, active compounds read low",0.988
same,normalized growth,"strain TSCII, active compounds read low",0.99

# — PubChem BioAssay AID1159580 (chemical genetic matrix, 2015)
